Experimental data as given in PubChem BioAssay (NCI).
The panel holds about 83,000 compounds, 20% with a hit somewhere; the sample as a whole holds those more often.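 Results are percent growth after 48 hours of single-concentration exposure. 100 means growth as in untreated cells, lower positive values show inhibition; negative values down to -100 show cell death.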 Values without a mark were called inactive. Calls of active or inactive are those of the source.

tested on: OVCAR-8 ovarian; experiment: NCI-60 one-dose screen, 48 h (100 = growth as untreated, 0 = no growth, -100 = all killed); details: 10 µM unless noted
Description: Growth inhibition of the OVCAR-8 human tumor cell line is measured as a screen for anti-cancer activity. Cells are grown in 96 well plates and exposed to the test compound for 48 hours. Compounds are tested at a single concentration, which is 10^-5 M for most compounds. The reported endpoint is percent growth (GI% or GIPRCNT), where numbers from 0 - 100% represent growth inhibition, and numbers from -100% - 0 represent cell death. For example, a value of 40 represents 60% growth inhibition. A value of 0 means no net growth occurred over the course of the experiment. A value of -40 indicates 40% of cells at the beginning of the experiment died by the end of the experiment. A value of -100 means all cells are dead at the end of the experiment.
NCI-60 Human Tumor Cell Lines Screen was performed using the standard one-dose NCI protocol, which is described in more detail at https://dtp.cancer.gov/discovery_development/nci-60/default.htm.
Compounds with GIPRCNT values below 10 were considered active. Activity score was based on GIPRCNT using the following formula: […]
Score is 0 for GIPRCNT values of 100 or above, 50 for GIPRCNT values of 0, and 100 for GIPRCNT values of -100.

Compound	growth
O=C(Cn1cc(CSc2nc3ccccc3o2)nn1)Nc1ccc([N+](=O)[O-])cc1	107%
C=CCn1c(SCC(=O)Nc2ccc(C(=O)/C=C/c3ccc(Cl)cc3)cc2)nnc1-c1ccccc1	102%
O=C1C(c2c(O)[nH]c3ncccc23)=Nc2ccccc21	84.4%
Cc1cc2c(C(C)C)c(O)c(O)c(/C=N/O)c2c(O)c1-c1c(C)cc2c(C(C)C)c(O)c(O)c(/C=N/O)c2c1O	8.35% (active)
O=C(Oc1ccccc1)c1cc(O)c(O)c(O)c1	71.4%
O=c1c(/C=C/c2c(O)ccc3ccccc23)nnc2sc(-c3cccc([N+](=O)[O-])c3)nn12	22.4%
CO[C@]12C=C/C(=C(/C(=O)OCc3cccnc3)C(=O)CCCCCCCC[C@]3(OC)C=C/C(=C(/C(=O)OCc4cccnc4)C(=O)CCCCCCCC1)O3)O2	7.77% (active)
COc1cc2c(c(OC)c1OC)CCC(c1cccc(NC(=O)c3cccc(Cl)c3)c1)O2 (stereo not given)	95.6%
c1ccc2cc(Cn3cc[n+](Cc4ccc5ccccc5c4)c3)ccc2c1	10.9%
CC(=O)O[C@H]1CC[C@@]2(C)C(=CC[C@@H]3[C@@H]2CC[C@]2(C)C(Cl)=C(c4nc5ccc(Cl)cn5c4NC(C)(C)C)C[C@@H]32)C1	96.9%
CNc1nc2ncc(-c3c(C)noc3C)cc2n1Cc1ccccc1	55.9%
Cc1c2cnccc2c(C)c2c1c1cc(C(=O)O)ccc1n2C	5.83% (active)
Nc1ncc(-c2ccc3ncnc(N4CCc5cc(F)c(Cl)cc54)c3c2)cc1C=O	31.4%
CC1=C(C(=O)c2ccccc2)C(c2ccc3c(c2)OCO3)NC(=S)N1 (stereo not given)	46.7%
CCN1C(=O)N(CC)C2C1NN=c1s/c(=C3\C(=O)N(C)c4ccccc43)c(=O)n12 (stereo not given)	37.6%
O=C(NS(=O)(=O)c1ccccc1)n1cc(-c2ccncc2)c(-c2cc(O)cc(Cl)c2)n1	104%
COc1ccc(C2=C/C(=C\c3ccccc3O)C(=O)N2Cc2ccccc2)cc1	70.9%
Cc1ccc(-c2nn(CC(=O)N3CCOCC3)c(N)c2C#N)cc1	99.8%
CC1=C([Se]CC(OC(=O)[C@@H](CO)NC(=O)OC(C)(C)C)C(=O)NCCCCCC(=O)OCc2ccccc2)C(=O)c2ccccc2C1=O (stereo not given in full)	-82.4% (active)
Nc1ncc(-c2ccc3ncnc(N4CCc5ccc(Cl)cc54)c3c2)cn1	4.28% (active)

Compound	growth
COC1CC(O)C2=C(CC3C(/C(C)=C\CC=C(C)C)CCC3(C)O2)C1=O (stereo not given)	99.9%
O=C(O)CCCN1C(=O)CSC1=S	105%
O=C1c2ccccc2-c2c1c1ccncc1c(=O)n2CCCn1ccnc1	32.9%
O=C1/C(=C/c2cccc(Br)c2)COc2ccc(O)c(O)c21	3.75% (active)
Cn1ncc(CC(=O)O)c1-n1nnc2cc(Cl)ccc2c1=O	99.6%
COc1ccc(-c2csc(NC(=O)CSc3nc(C)cc(=O)[nH]3)n2)cc1	102%
O=C(N/N=C/c1ccccc1Cl)c1ccccc1Nc1ccnc(C(F)(F)F)c1	7.58% (active)
Cn1ccnc1C(=O)/C=C/c1ccc(C(=O)Nc2ccccc2F)cc1	15.6%
CCOC(=O)c1c(NC(=S)Nc2ccc([N+](=O)[O-])cc2)sc2c1CCCCC2	77.3%
CCOC(=O)C#Cc1c(CC(=O)OCC)nnn1[C@H]1O[C@@H](CO)[C@@H]2OC(C)(C)O[C@@H]21	94.6%
O=C(OCC(O)(CO)C(=O)NC12CC3CC(CC(C3)C1)C2)c1ccc(Cl)cc1 (stereo not given)	92.2%
O=c1oc2ccccc2cc1-c1nn(-c2ccccc2)cc1/C=N/Nc1nc(-c2ccccc2)c(N=Nc2ccccc2)s1	77.9%
COc1cc2nc3cc([N+](=O)[O-])ccc3c(NCCCNCCO)c2cc1OC	-28.9% (active)
Cc1nc2cccc(NCc3ccc(C(=O)NO)cc3)c2c(=O)n1-c1ccccc1	3.81% (active)
C1=C2CCCC3=Cc4ccccc4OC23Oc2ccccc21	38.5%
CCCCCCCCCCCCCC[n+]1ccc2c(C)c3c(c(C)c2c1)c1cc(O)ccc1n3CC	-43.4% (active)
CCCc1cc(CCC)n2nc(N)nc2n1	106%
O=C(COc1ccc(/C=C2\Oc3ccccc3C2=O)cc1)Nc1nccs1	41.8%
COC(=O)[C@@H](Cc1c[nH]c2ccccc12)NC[C@@H](O)CN1C(=O)/C(=C\c2cc(OC)c(OC)c(OC)c2)c2ccccc21	59.3%
C=C1/C(=C\C=C2/CCC[C@]3(C)[C@@H]([C@H](C)CCCC(C)(C)O)CC[C@@H]23)C[C@@H](OC(=O)CBr)C[C@@H]1O	57.3%
